Assay outcomes deposited in PubChem by several laboratories.
Rows were chosen to be rich in hits. Some 4.7% of all compounds tested hit in one or more screens of this group.
PfHsp90 set2 – inhibits growth of yeast expressing Plasmodium falciparum Hsp90. 310,000 compounds, 0.32% hits. AID 504621. S. cerevisiae expressing PfHsp90, BacTiter-Glo ATP, 48 h; yeast lacking PDR1 and PDR3 efflux regulators. inhibition, % at 9.4 µM;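 active means every replicate shows inhibition above about 80%, whatever the replicate mean, limit read from the data; inconclusive means mean inhibition reaches the set limit but some replicate falls short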;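 further: 0% = DMSO neutral controls and 100% = 20 µM radicicol positive controls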
TIM10 inh – growth inhibitors of TIM10 yeast strain | S. cerevisiae TIM10 strain growth, BacTiter-Glo luminescence, 24 h | inhibition, % at 10 µM | 330,000 compounds, 1.4% hits | AID 463195;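 active means inhibition of 40% or more at the single tested concentration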;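 further: wild-type TIM10 isogenic control strain grown at permissive 25 °C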
tim23-1 inh – inhibits growth of tim23-1 mutant yeast; S. cerevisiae tim23-1 growth, BacTiter-Glo luminescence, 24 h; inhibition, % at 20 µM; 330,000 compounds, 1.3% hits; AID 463212;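 active means growth inhibition of the mutant yeast at or above 50%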;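 further: temperature-sensitive mutant grown at 25 °C; plate controls were DMSO-treated mutant yeast for no effect and medium wells lacking yeast for full effect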
SKKanGAS inh – blocks kanamycin growth of S. pyogenes SKKanGAS strain | BacTiter-Glo, 6 h | inhibition, % at 7.5 µM | 300,000 compounds, 1.3% hits | AID 1662;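 active means mean replicate score, as percent of positive control median, at least 50; inconclusive means mean below 50 but one replicate at or above 50; inactive means mean and every replicate below 50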;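 further: strain carries kanamycin resistance gene driven by streptokinase promoter and grows in 40 µg/ml kanamycin; loss of luminescence reflects streptokinase promoter inhibition or plain growth inhibition; 0% = median of DMSO wells and 100% = positive control at its reference dose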
ATG4B inhibitor – inhibitors of human ATG4B cysteine protease. Q9Y4P1. ATG4B cleavage of LC3-PLA2, NBD-HPC fluorescence, 1 h. inhibition, % at 8.33 µM. 340,000 compounds, 0.51% hits; in the data active means inhibition above about 40%
Target sequence (Q9Y4P1 whole entry, looked up): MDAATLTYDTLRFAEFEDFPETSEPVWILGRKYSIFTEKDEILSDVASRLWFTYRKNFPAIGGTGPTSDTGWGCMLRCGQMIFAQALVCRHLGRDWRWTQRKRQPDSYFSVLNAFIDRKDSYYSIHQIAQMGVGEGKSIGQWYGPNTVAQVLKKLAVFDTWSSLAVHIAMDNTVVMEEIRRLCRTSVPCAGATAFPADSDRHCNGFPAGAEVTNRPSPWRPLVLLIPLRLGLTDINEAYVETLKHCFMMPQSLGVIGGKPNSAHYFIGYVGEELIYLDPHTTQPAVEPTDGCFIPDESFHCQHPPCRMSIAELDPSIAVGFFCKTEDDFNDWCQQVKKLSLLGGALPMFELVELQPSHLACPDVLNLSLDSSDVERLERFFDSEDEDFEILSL
tim10-1 inh – tim10-1 yeast growth inhibition. S. cerevisiae tim10-1 ts strain growth, BacTiter-Glo, 24 h. inhibition, % at 20 µM. 330,000 compounds, 2.2% hits;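 active means inhibition of at least 40%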;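 further: mutant grown at 25 °C; 0% = DMSO wells with yeast and 100% = wells holding no yeast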
tim10-1 confirm – tim10-1 yeast growth inhibition, confirmed | 7,400 compounds, 56% hits | inhibition, % at 20 µM | shares compounds with tim10-1 inh | S. cerevisiae tim10-1 ts strain growth, BacTiter-Glo, 24 h;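 active means inhibition of yeast growth at or above a set limit in either of two repeat tests at 20 µM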;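 further: tim10-1 mutant grown at permissive 25 °C to find synthetic lethal compounds; 0% = DMSO yeast wells and 100% = medium wells without yeast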
Starred values were filed as active, the others as inactive; u = inconclusive; x = no result given.

SMILES	PfHsp90 set2	TIM10 inh	tim23-1 inh	SKKanGAS inh	ATG4B inhibitor	tim10-1 inh	tim10-1 confirm
O=c1c2ccccc2[nH]c(=S)n1Cc1ccccc1Cl	25	3	9	5	0	14	x
COc1ccc(-c2cc(C3CC3)nc3sc(C#N)c(N)c23)cc1	-1	35	47	29	4	44*	57*
CC(C)C(=O)Nc1ccc2c(c1)nc1n2CCSC1	8	4	9	-3	-6	9	x
Cc1cccc(N2CCN(C(=O)c3ccc(CS(=O)Cc4cccc(Cl)c4)o3)CC2)c1C (stereo not given)	-9	16	31	-1	23	40	x
COc1cccc(-c2cc(C(F)(F)F)nc(N3CCOCC3)n2)c1	2	5	17	4	-8	11	x
Cc1nc(=S)n(-c2ccccc2)[nH]1	11	0	10	-2	-1	5	x
CCN(Cc1ccccc1)S(=O)(=O)c1ccc(C(=O)N(CCCN(C)C)c2nc3cc(C)cc(C)c3s2)cc1	x	-1	25	34	23	52*	-5
CCOC(=O)c1cn(-c2ccccc2)nc1-c1cccnc1	x	16	-22	-13	-7	40	x
CCN(CC)C(=O)c1c(-c2ccccc2)oc2ccc(OC)cc12	4	24	44	2	-9	41*	21
CCOc1ccccc1NC(=O)/C(C#N)=C/c1cccnc1	12	28	34	10	-7	23	x
Clc1ccccc1OCc1nnc(-c2ccccc2Br)o1	-19	36	48	20	29	49*	34*
N/C(=N\OC(=O)c1cccc(Cn2cc(C(F)(F)F)ccc2=O)c1)c1ccccc1	27	22	1	-4	-8	44*	52*
O=C(Nc1c(Cl)ccc2nsnc12)c1ccc([N+](=O)[O-])o1	-6	28	41	45	5	52*	33*
COC(=O)c1ccc(N2CCN(c3ccccc3)CC2)c(N)c1	-19	-5	-8	2	2	80*	8
CCCNC(=O)N1CCN(c2ncccn2)CC1	1	-1	13	10	-15	21	x
COc1ccc(-c2cc3nc(-c4ccccc4)cc(N4CCC(O)CC4)n3n2)cc1	31	33	49	40	-24	40*	24
Cc1nc(-c2ccc3c(c2)CCC(=O)N3)cs1	-16	-13	-4	-3	3	6	x
CCN(CC)CCNCC1C(=O)O[C@@H]2C[C@@]3(C)CCC[C@H](C)C3=C[C@H]12 (stereo not given in full)	3	24	44	-2	5	51*	37*
Cc1cc(N2CCCCC2)nc(SCC(=O)c2ccccc2)n1	x	15	35	1	-10	47*	33*
CCC(C)(C)n1nnnc1C(c1ccncc1)N1CCC(C)CC1 (stereo not given)	-18	20	14	5	1	17	x
C=CCn1c(SCc2nc3sc(C(=O)O)c(C)c3c(=O)[nH]2)nnc1-c1ccc(C(C)(C)C)cc1	1	10	21	22	8	2	x
COc1cc(/C=C2/CCc3ccccc3C2=O)cc(OC)c1OC	1	40	42	-12	13	41*	29
Cc1ccc(-c2csc(N3CCN(c4cc5c(cc4Cl)nc(C(C)N)n5CCCO)CC3)n2)cc1 (stereo not given)	-9	3	-6	4	5	-15	x
CC1CN(S(=O)(=O)c2cccc(C(=O)NCC3COc4ccccc4O3)c2)CC(C)O1 (stereo not given)	9	13	31	x	-2	32	x
CCOC(=O)c1c(NC(=O)CN2C(=O)NC(C)(c3ccc(OC(F)F)cc3)C2=O)sc(C)c1C (stereo not given)	2	18	22	16	24	43*	27
SMILES	PfHsp90 set2	TIM10 inh	tim23-1 inh	SKKanGAS inh	ATG4B inhibitor	tim10-1 inh	tim10-1 confirm
COc1cccc(N2C(=O)C(c3ccccc3)=C(c3nc4ccccc4s3)C2NC(C)=O)c1 (stereo not given)	-18	39	19	11	-9	49*	42*
Cc1cc(C)cc(C(=O)O/N=C(\N)c2ccc(Br)cc2)c1	-10	35	9	-9	-4	40*	31*
CC1C(=O)C(C)C(c2ccc(Br)cc2)NC1c1ccc(Br)cc1 (stereo not given)	-50	9	45	13	5	48*	12
O=C1Cc2ccccc2N1c1ccccc1	-7	6	-29	3	-2	11	x
CN(NC(=O)c1cccc(Cl)c1)c1nc(-c2ccccc2)nnc1C(F)(F)F	-21	-15	-14	10	-1	-3	x
CC(=O)c1cccc(NC(=S)NCCC2=CCCCC2)c1	-20	27	21	2	3	40	28
COc1ccc(/C(C)=N/OCC(=O)Nc2nc3ccccc3s2)cc1	4	11	43	7	4	42*	29*
CC(C)(C)C(=O)Nc1sc2c(c1C#N)CCC2	-29	-10	8	5	-1	0	x
Cc1cc(=O)[nH]c(SCC(=O)N2CCC(Cc3ccccc3)CC2)n1	-19	-4	14	-3	-5	9	x
COC(=O)c1c(NC(NC(=O)C(C)C)C(Cl)(Cl)Cl)sc2c1CCC2 (stereo not given)	-31	24	25	28	37	44*	24
C/C(=N\Nc1ccc(F)cc1)c1ccncc1	-25	-13	11	1	1	-21	x
COc1cc(Cl)cc2c1Sc1ccccc1/C2=C/CCN(C)C	22	35	-68	8	11	42*	29
c1csc(C(c2nnnn2C2CCCCC2)N2CCN(c3nc4ccccc4s3)CC2)c1 (stereo not given)	72	x	x	7	16	x	x
CCN(C(=O)COC(=O)c1ccc2[nH]c3c(c2c1)CCCC3)C1CCS(=O)(=O)C1 (stereo not given)	7	1	1	-1	-10	15	x
O=C(NC(Cc1ccccc1)C(=O)NC1CC1)OCc1ccccc1 (stereo not given)	x	-6	-2	-2	-6	0	x
COc1ccccc1C1Nc2cccc3cccc(c23)N1	10	9	26	2	9	21	x
O=C(CNC(=O)c1ccc(Cl)cc1Cl)OCC(=O)N1CCCC1	8	9	1	x	1	2	x
Cc1ccc(SCCNC(=S)Nc2cc(C)cc(C)c2)cc1	-12	15	7	3	21	-2	x
CCOc1ccc(C(C)=O)cc1N1C(=O)C2C3C=CC(O3)C2C1=O (stereo not given)	-12	-4	-6	1	-12	55*	23
CCOC(=O)n1c(=O)n(Cc2ccc(OC)cc2)c2ccccc21	13	21	49	8	-3	50*	46*
Cc1ccc(C(O)P(=O)(OCCC(C)C)c2ccc(N(C)C)cc2)cc1 (stereo not given)	-34	18	34	-2	6	41*	19
